Our source for the inhibition values is ChEMBL document CHEMBL4808148, “HDAC6 screening dataset using tau-based substrate in an enzymatic assay yields selective inhibitors and activators” (2021).

The whole screen tested about 5,600 compounds, of which about 390 (7%) showed an effect of 50% or more. Shown is part of a subset that was picked to be rich in strong results.

For the assay, the target named is T1, Protein deacetylase HDAC6 (Homo sapiens) (UniProt Q9UBN7).
T1 sequence (whole entry): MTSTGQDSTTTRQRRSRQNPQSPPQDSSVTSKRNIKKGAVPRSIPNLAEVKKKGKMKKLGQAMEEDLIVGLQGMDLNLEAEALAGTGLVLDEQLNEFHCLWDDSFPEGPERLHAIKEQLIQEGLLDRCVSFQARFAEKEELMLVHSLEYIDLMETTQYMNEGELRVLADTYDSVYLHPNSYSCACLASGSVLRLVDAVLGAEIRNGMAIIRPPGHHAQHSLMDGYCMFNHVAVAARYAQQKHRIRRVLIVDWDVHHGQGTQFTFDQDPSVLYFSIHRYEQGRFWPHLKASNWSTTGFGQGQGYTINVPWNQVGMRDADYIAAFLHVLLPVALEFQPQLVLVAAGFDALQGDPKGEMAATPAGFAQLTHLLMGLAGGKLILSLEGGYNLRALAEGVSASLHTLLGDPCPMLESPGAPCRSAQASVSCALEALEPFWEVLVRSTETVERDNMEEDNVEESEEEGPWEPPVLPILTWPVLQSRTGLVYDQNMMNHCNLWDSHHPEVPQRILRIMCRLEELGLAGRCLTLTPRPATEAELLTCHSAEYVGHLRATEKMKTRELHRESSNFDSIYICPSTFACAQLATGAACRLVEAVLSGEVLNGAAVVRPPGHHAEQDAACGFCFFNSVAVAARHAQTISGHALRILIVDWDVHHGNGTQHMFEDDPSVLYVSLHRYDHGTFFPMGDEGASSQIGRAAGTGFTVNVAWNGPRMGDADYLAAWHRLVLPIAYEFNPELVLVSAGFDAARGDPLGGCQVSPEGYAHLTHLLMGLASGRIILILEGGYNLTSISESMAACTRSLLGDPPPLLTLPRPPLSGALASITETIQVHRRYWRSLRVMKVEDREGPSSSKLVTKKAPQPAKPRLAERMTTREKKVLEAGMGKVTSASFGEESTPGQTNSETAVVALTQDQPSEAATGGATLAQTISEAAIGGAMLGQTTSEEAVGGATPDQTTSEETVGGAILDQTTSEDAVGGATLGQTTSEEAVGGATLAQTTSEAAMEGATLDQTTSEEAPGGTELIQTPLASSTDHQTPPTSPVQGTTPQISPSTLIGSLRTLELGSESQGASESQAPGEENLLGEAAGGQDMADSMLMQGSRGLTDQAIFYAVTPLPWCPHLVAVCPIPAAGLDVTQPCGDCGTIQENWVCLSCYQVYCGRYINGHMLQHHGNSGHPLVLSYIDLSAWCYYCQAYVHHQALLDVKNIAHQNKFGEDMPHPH
To be noted: at 10 µM.
Regarding `NC(=O)C1=CN([C@@H]2O[C@H](COP(=O)(O)OP(=O)(O)OC[C@H]3O[C@@H](n4cnc5c(N)ncnc54)[C@H](O)[C@@H]3O)[C@@H](O)[C@H]2O)C=CC1`, the inhibition (in general, the change of the read-out against control, counted positive when it falls) is 4.98%.
As to `Cc1cnc(Nc2ccc(OCCN3CCCC3)cc2)nc1Nc1cccc(S(=O)(=O)NC(C)(C)C)c1`, the inhibition was determined as 25%.
For `CO[C@@H]1[C@H](OC(=O)/C=C/C=C/C=C/C=C/C(=O)O)CC[C@]2(CO2)[C@H]1[C@@]1(C)O[C@@H]1CC=C(C)C` the value was 3.49%; for `O=C1c2ccc(Nc3ccc(F)cc3F)cc2CCc2ccc(OC[C@H](O)CO)cc21`, 24.2%; for `N[C@@]1(C(=O)O)CC[C@H]2[C@H](C(=O)O)[C@H]21`, 5.51%.
For `Cc1cc(C)c2nc(-c3ccccn3)cc(C(=O)Nc3ccc(S(=O)(=O)Nc4onc(C)c4C)cc3)c2c1` the value was -6.66%; for `CC(C)C[C@H](NC(=O)CNC(=O)[C@H](Cc1ccc(O)cc1)NC(=O)[C@H](CO)NC(=O)[C@H](Cc1c[nH]c2ccccc12)NC(=O)[C@H](Cc1cnc[nH]1)NC(=O)[C@@H]1CCC(=O)N1)C(=O)N[C@@H](CCCNC(=N)N)C(=O)N1CCC[C@H]1C(=O)NCC(N)=O`, 18.4%; for `CCO[C@@H](Cc1ccc(OCCc2ccc(OS(C)(=O)=O)cc2)cc1)C(=O)O`, -7.27%.
For the compound `CC(=O)OCC(=O)NCCCOc1cccc(CN2CCCCC2)c1`, the inhibition came out at 14.5%.
For `CCOc1nc2cccc(C(=O)O)c2n1Cc1ccc(-c2ccccc2-c2nnn[nH]2)cc1` the value was -9.37%; for `O=C(Nc1ccccc1)N1CCC(Cc2cnc3ccccc3c2)CC1`, 27.7%; for `O=C1C=CC(=O)C2=C1C1c3ccccc3C2c2ccccc21`, -5.86%.
Then `N#Cc1cc2c(OCC(O)CN3CCN(C(c4ccccc4)c4ccccc4)CC3)cccc2[nH]1` (racemic), with 3.02%; and `NC(=O)c1sc(-c2ccsc2)cc1N`, with 101%.
Turning to `NC(=O)Nc1cc(-c2cccc(F)c2)sc1C(=O)N[C@H]1CCCNC1`, the inhibition came out at 8.78%.
Then `CCO/N=C(/C(=O)NC1C(=O)N2C(C(=O)O)=C(Sc3nc(-c4cc[n+](C)cc4)cs3)CS[C@H]12)c1nsc(NP(=O)(O)O)n1` (stereo partly drawn), with 20.6%; and `CC[C@@]1(O)C(=O)OCc2c1cc1n(c2=O)Cc2cc3c([N+](=O)[O-])cccc3nc2-1`, with 11.9%; and `CCOC(=O)c1cc(C#N)c(N2CCC(C(=O)NS(=O)(=O)Cc3ccccc3)CC2)nc1C`, with 21.9%.
For `CC(C)C[C@H](NC(=O)[C@H](CCc1ccccc1)NC(=O)CN1CCOCC1)C(=O)N[C@@H](Cc1ccccc1)C(=O)N[C@@H](CC(C)C)C(=O)[C@@]1(C)CO1` the value was 0.65%; for `COc1cc(OC)cc(N(CCNC(C)C)c2ccc3ncc(-c4cnn(C)c4)nc3c2)c1`, -0.23%.
For `COc1ccccc1OCC(O)COC(N)=O` (stereo not drawn) the value was 75.6%.
As to `N[C@@H](Cc1cc(-c2ccc(Cl)cc2Cl)cc(CP(=O)(O)O)c1O)C(=O)O`, the inhibition stood at 4.67%.
Then `O=C(O)C[C@H]1CC[C@H](c2ccc(-c3ccc(Nc4ccc(C(F)(F)F)nc4)cn3)cc2)CC1`, with 17.5%; and `COc1ccc(COc2ccc(CC#N)cc2)cc1`, with 28.5%.
For `Cc1cccc(C)c1NC(=O)c1ccc(N)cc1` the value was 7.12%.
Then `Nc1c2c(nc3ccccc13)CCCC2O` (stereo not drawn), with 7.55%.
For `CN(CCCN1c2ccccc2CCc2ccccc21)CC(=O)c1ccc(Cl)cc1`, the inhibition was 35.1%.
Then `COc1ccc(C(=O)NCc2cccnc2)cc1C(=O)NCc1cccnc1`, with 11.5%.
In the case of `O=C(Nc1c(Cl)cncc1Cl)c1ccc(OC(F)F)c(OCC2CC2)c1`, the inhibition worked out at -1.25%.
For `Cc1cc([C@@H](C)Nc2ccccc2C(=O)O)c2nc(N3CCOCC3)cc(=O)n2c1` the value was 92.5%; for `CC(C)(O)CNc1nc(Nc2ccnc(C(F)(F)F)c2)nc(-c2cccc(C(F)(F)F)n2)n1`, 36.2%.
Then `CCOC(=O)C1CSC(Cc2ccc(OCc3ccc([N+](=O)[O-])cc3)cc2)N1` (stereo not drawn), with 13.2%.
Then `OCc1c[nH]c2ccccc12`, with 2.93%.
On to `O=c1cc(-c2ccc(O)cc2)oc2cc(O)cc(O)c12`, for which the inhibition worked out at 97%.
For the compound `CC#CCC(C)[C@H](O)/C=C/[C@@H]1[C@H]2C/C(=C/CCCC(=O)O)C[C@H]2C[C@H]1O` (stereo partly drawn), the inhibition was -9.51%.
For `O=C(O)c1ccc(CN2CCC(CN[C@@H]3C[C@H]3c3ccccc3)CC2)cc1` the value was 59.3%; for `Cc1cccc(/C=C/c2ccccc2)n1`, 100%; for `O=C(NCC(=O)N1CCCC1)Nc1ccc2cnccc2c1`, -7.55%.
For `CCCCCC(O)c1cccc(OCc2ccc3ccccc3n2)c1` (stereo not drawn) the value was 70.6%.
Then `Cc1cccc(CCN2CCC(C(=O)c3ccc(NS(C)(=O)=O)cc3)CC2)n1`, with 25.6%; and `Cc1n[nH]c(C)c1Cc1sc2c(c1C(=O)N1C[C@H](O)CO1)c(=O)n(C)c(=O)n2CC(C)C`, with 39.2%; and `COC1/C=C\OC2(C)Oc3c(C)c(O)c4c(O)c(cc(O)c4c3C2=O)NC(=O)/C(C)=C\C=C/C(C)C(O)C(C)C(O)C(C)C(OC(C)=O)C1C` (stereo not drawn), with 5.48%.
In the case of `Cc1ccc(S(=O)(=O)NC2c3ccccc3Oc3ccccc32)cc1`, the inhibition was 0.27%.
With `CCc1nc(-c2cccc(C)c2)c(-c2ccnc(NC(=O)c3ccccc3)c2)s1`, the inhibition is 15.3%.
Turning to `CSc1ccc(OCc2ncc([N+](=O)[O-])n2C)cc1`, the inhibition amounted to 57.1%.
In the case of `O=C(O)COCCN1CCN([C@H](c2ccccc2)c2ccc(Cl)cc2)CC1`, the inhibition was -6.59%.
For `Cn1cnnc1Sc1c([N+](=O)[O-])ncn1C` the value was 19.5%; for `Nc1ccc(S(=O)(=O)O)cc1`, 9.02%.
